The campaign covered roughly 52,000 compounds. About 4,300 (8.3%) were called active. The sample holds actives, similar compounds and a random draw of the others, so the mix is not that of the screen. Unmarked numbers belong to inactive results. Cut-off read from the data, not from the text of the source: active = survival mostly below about 52% (no sharp cut-off); inactive = mostly above about 56%.
Each compound was assayed on DeltatarO mutant (assay: S. aureus survival, RN4220 and DeltatarO strains – OD600, teichoic acid synthesis inhibitors, primary screen (AID 463173)). Conditions: S. aureus RN4220 wild type/DeltatarO growth, OD600, 18 h, active compounds read low, screened at 18.75 µg/mL (by protocol).

| Compound | survival |
| --- | --- |
| Cc1ccccc1-n1c(SCC(=O)N(C(C)C)C(C)C)nnc1-c1cccnc1 | 99% |
| Cc1c(NC(=O)Cc2ccc(Cl)cc2)cccc1-c1nc2cccnc2s1 | 114% |
| Cc1nc2c(C(=O)NCCc3ccccc3)c[nH]n2c(=O)c1Cc1ccc(F)cc1Cl | -16% (active) |
| CN1C(=O)Cc2cc(S(=O)(=O)CCC(=O)N3CCN(c4cccc(Cl)c4)CC3)ccc21 | 62% |
| O=C(NCc1ccc2c(c1)CCN2C(=O)c1ccncc1)c1ccccc1F | 117% |
| Cc1cc(N2CCOCC2)cc(C)[n+]1[O-] | 90% |
| Cc1ccccc1Nc1sc(C(=O)c2ccccc2)c(N)c1S(C)(=O)=O | 99% |
| Cc1ccc2c(c1)-c1c(cnn1CC(=O)N1CCN(c3cccc(C(F)(F)F)c3)CC1)CO2 | 50% |
| Cc1ccccc1NC(=O)CSc1nnc(-c2cccs2)o1 | 71% |
| Cc1ccc(Nc2c(-c3ccc(N4CCOCC4)cc3)nc3c(C)cccn23)cc1 | 56% |
| CCc1ccc(CN(Cc2ccco2)C(=O)c2cc(-c3ccc(Cl)cc3)on2)cc1 | 75% |
| CCOc1ccc(OCC)c(NC(=O)c2cc3ccccn3n2)c1 | 87% |
| CCc1ccccc1NC(=O)C1(C)Cc2ccccc2C(=O)O1 (stereo not given) | 97% |
| O=S(=O)(NCCc1nnc2ccc(SCc3ccccc3Cl)nn12)c1ccccc1 | 68% (active) |
| CC(=O)c1ccc(NC(=O)c2nc(-c3ccccc3)n(-c3ccc(Cl)cc3)n2)cc1 | 49% (active) |
| Cc1ccc(-n2nc(C(=O)NC(C)C)c(=O)n(C)c2=O)cc1 | 78% |
| O=C(COc1ccc(S(=O)(=O)NC2CCCCC2)cc1Cl)NCc1ccccn1 | 104% |
| COc1ccc(-c2nc(-c3ccccc3)c(-c3ccc(O)cc3)[nH]2)cc1 | 1% (active) |
| Cc1c(Cl)cccc1-c1ccc(C(=O)Nc2ccc(F)cc2)o1 | 1% (active) |
| CNC(=O)c1c[nH]c2ccc(S(=O)(=O)Nc3cccc(Cl)c3C)cc2c1=O | 91% |
| CCC(=O)Nc1sc2c(c1C(=O)Nc1ccc(OC)cc1)CCC(C(C)(C)C)C2 (stereo not given) | 13% (active) |
| O=C(Nc1cc(F)ccc1F)c1cnn2c(C(F)F)cc(-c3ccccc3)nc12 | 130% |
| CCOC(=O)c1cc(-c2ccccc2)n(-c2cccc(C(=O)Nc3cccc(C(C)=O)c3)c2)c1C | 89% |
| Cc1cccc(NC(=O)N2CC=C(c3c[nH]c4ccccc34)CC2)c1C | 73% |

| Compound | survival |
| --- | --- |
| COc1ccc(S(=O)(=O)NCCc2sc3nc(-c4ccc(C)cc4)nn3c2C)cc1F | 72% |
| CCc1ccc2c(c1)NC(c1ccc(C)cc1)=NC(c1cccs1)=N2 | 68% |
| O=C(CSc1cn(CC(=O)N2CCCCC2)c2ccccc12)Nc1ccccc1F | 70% (active) |
| Cc1ccc2cccc(NC(=O)c3ccc(-c4ccc(Br)cc4)o3)c2n1 | 59% (active) |
| O=C(O)c1ccc(Nc2nc3ccccc3c3nncn23)cc1 | 95% |
| Cc1cccc(Cc2c(C)nc3nc(SCc4ccccc4Cl)nn3c2C)c1 | -9% (active) |
| COc1cc(NC(=O)C(Cc2ccccc2)NS(=O)(=O)c2cccc3nsnc23)cc(OC)c1 (stereo not given) | 72% |
| C=C(C)CSc1nc2sc3c(c2c(=O)n1CCCC)CCCC3 | -3% (active) |
| CCS(=O)(=O)N1CCc2cc(C(=O)Nc3cccc(C(C)=O)c3)ccc21 | 50% |
| Cc1c(Cl)cccc1-c1ccc(CNCCSc2nnnn2-c2ccccc2)o1 | 62% |
| CCN(c1ccccc1)S(=O)(=O)c1nnc(NC(=O)COc2ccc(OC)cc2)s1 | 55% |
| Cc1ccccc1C(=O)Nc1cccc(OCc2cc(=O)n3cccc(C)c3n2)c1 | 77% |
| Cc1ccccc1-c1nnc(CN2CCN(c3cccc(C)c3C)CC2)o1 | 61% |
| CCOC(=O)CSc1nnc2n(-c3ccccc3)c(=O)c3c4c(sc3n12)CC(C(C)(C)C)CC4 (stereo not given) | 46% (active) |
| Cn1cnc2c(=O)oc3ccc(S(=O)(=O)N4CCN(c5cccc(Cl)c5)CC4)cc3c21 | -5% (active) |
| O=C(Nc1ccccc1)c1ccc(S(=O)(=O)N2CCCC2)cc1 | 94% |
| COc1ccc(CCNC(=O)CCc2cn(Cc3ccc(C)cc3)c3ccccc23)c(OC)c1OC | 52% |
| Cc1ccc(C2CCN(C(=O)Nc3ccc(Cl)cc3)C2)cc1 (stereo not given) | 81% |
| O=C(Nc1ccccc1)N(Cc1ccc(F)cc1)c1ccccn1 | 56% |
| CCC(c1nnnn1Cc1ccccc1)N(Cc1cccs1)Cc1cc2ccc(C)cc2[nH]c1=O (stereo not given) | 103% |
| COc1cc(OC)c(NC(=O)C2=C(C)C(=O)OC23CCN(C(C)=O)CC3)cc1Cl | 75% |
| S=C(NCCCN1CCOCC1)N1CCN(c2ccccc2)CC1 | 84% |
| CN(C)c1ccc(NC(=O)CN2CCN(CC(=O)Nc3ccc(Br)cc3)CC2)cc1 | 80% |
| COc1cccc(NC(=O)Cn2c(=O)n(CCCC(=O)NCc3ccc4c(c3)OCO4)c(=O)c3ccccc32)c1 | 115% |

| Compound | survival |
| --- | --- |
| O=C(Nc1ccc(S(=O)(=O)Nc2ncccn2)cc1)c1ccccc1Cl | 81% |
| Cc1cc(C)cc(NC(=O)c2cc(S(=O)(=O)N3CCc4ccccc43)cn2C)c1 | 63% |
| COc1ccc(C)cc1NC(=O)CCNS(=O)(=O)c1cccc2nonc12 | 43% (active) |
| O=C(CSc1nc2cc3ccccc3cc2[nH]1)Nc1cccc(C(F)(F)F)c1 | 74% |
| O=C(CN1C(=O)C(c2ccc(F)cc2)=NC12CCCCCC2)Nc1ccccc1Cl | 84% |
| Nc1nonc1/C(=N/O)N1CCCC1 | 113% |
| Cc1nnc(NC(=O)CSCc2cc(=O)c3ccc(C)c(C)c3[nH]2)s1 | 73% |
| Cc1ccc(-n2nc(C)c3c(C)c(CCC(=O)NCc4ccc(Cl)cc4)c(C)nc32)cc1 | 89% |
| O=S(=O)(c1ccc2ccccc2c1)n1nc(-c2ccco2)nc1NCc1ccc(F)cc1 | 106% |
| CCn1c(C(=O)N2CCC(C(=O)N3CCN(c4cc(C)ccc4C)CC3)CC2)cc2sccc21 | 51% |
| COc1ccc(CNC(=O)C2CCN(c3nnc(-n4cccc4CNc4ccc(C)cc4)s3)CC2)c(OC)c1 | 70% |
| COc1ccccc1NC(=O)COC(=O)CC(C)(C)CC1=NS(=O)(=O)c2ccccc2N1 | -1% (active) |
| COc1ccc(-c2nc3ccccc3n3c(-c4ccc(OC)cc4)c4c(=O)n(C)c(=O)n(C)c4c23)cc1 | 84% |
| COc1ccc(-n2c(CNc3ccccc3Cl)nnc2SCC(N)=O)cc1 | 86% |
| Cc1ccc(Cl)cc1N1CCN(C(=O)COCc2cc(-c3ccc4c(c3)OCO4)on2)CC1 | 95% |
| Cc1ccccc1-c1nc2cc(NC(=O)COc3ccc(F)cc3)ccc2o1 | 56% |
| O=C(CSc1nc2c(c(=O)[nH]1)CCCC2)Nc1ccc(Br)cc1 | 58% |
| CCCn1c(SCC(O)c2cccc(OC)c2)nc2ccccc21 (stereo not given) | 84% |
| O=C(Nc1ccccc1)c1cc2sccc2n1Cc1ccccc1 | 87% |
| Clc1ccccc1CN1CCN(Cc2ccco2)CC1 | 86% |
| CCOC(=O)c1c(-c2ccccc2)oc2ccc(N(C(C)=O)S(=O)(=O)c3ccc(CC)cc3)cc12 | 69% |
| COc1cc(OC)cc(C(=O)Nc2cc(-c3nc4cccnc4s3)ccc2C)c1 | 43% (active) |
| COc1ccccc1CNc1ccc(-c2nc(-c3ccccn3)no2)cc1[N+](=O)[O-] | 43% (active) |
| COc1ccc(OC)c(CNc2nc3ccc(C)cc3n3nnnc23)c1 | 88% |

| Compound | survival |
| --- | --- |
| Cc1cccc(C)c1NC(=O)CCC(=O)O | 76% |
| CCOC(=O)c1c(NC(=O)COc2cccc(C(F)(F)F)c2)sc2c1CCC(C)C2 (stereo not given) | 68% |
| CCCn1c2ccccc2c2cnn(CC(=O)NCC3CCN(Cc4ccccc4C)CC3)c(=O)c21 | 55% |
| Cc1nc(SC(C)C(=O)Nc2ccccc2Cl)cc(-c2ccccc2)n1 (stereo not given) | 61% |
| CC(C)S(=O)(=O)c1oc(-c2cccs2)nc1S(=O)(=O)c1ccc(F)cc1 | 9% (active) |
| Cc1ccc(CCNC(=O)c2ccc3c(c2)nc2n3CCOC2)cc1 | 86% |
| COC(=O)c1csc(N)n1 | 95% |
| CCOc1ccc(-c2nonc2NC(=O)c2oc3ccc(Br)cc3c2C)cc1 | 50% |
| CCc1nc2cccnc2n1-c1ccc(CC(=O)Nc2cccc(C)c2C)cc1 | 81% |
| COC(=O)c1cc2sccc2n1Cc1ccc(F)cc1 | 124% |
| COc1ccc(C)cc1NC(=O)C1CCN(S(=O)(=O)c2ccc3[nH]c4c(c3c2)CCCCC4)CC1 | 94% |
| CCOc1ccccc1N1CC(c2nc3ccccc3n2CCCCOc2ccccc2)CC1=O (stereo not given) | 59% |
| COc1ccc(OC)c(NC(=O)CSC2=Nc3ccccc3C3=NC(CCC(=O)NCc4ccco4)C(=O)N23)c1 (stereo not given) | 78% |
| COC(=O)Cn1c(O)c(N=NC(=O)C2COc3ccccc3O2)c2ccccc21 (stereo not given) | 69% |
| Cc1ccc(NC(=O)C2CCCN2S(=O)(=O)c2ccc3nc(-c4ccccc4)[nH]c3c2)cc1F (stereo not given) | 71% |
| Cc1ccc(C(=O)c2oc3ccccc3c2NC(=O)Cc2coc3c(C)c(C)ccc23)cc1 | 54% |
| COc1ccc(NC(=O)C2=C(C)Nc3ncnn3C2c2ccccn2)cc1 (stereo not given) | 81% |
| Cc1ccc(CNC(=O)c2c(Nc3ccccc3C)sc(C(=O)c3ccc(F)cc3)c2N)cc1 | 20% (active) |
| CCCCN(C)C(=O)CN1C(=O)c2cccnc2Oc2ccc(Cl)cc21 | 89% |
| Cc1ccc(Cn2cnc3nc4c(cc3c2=O)CC(C)CC4)cc1 (stereo not given) | 20% (active) |
| O=C(NCc1ccc2c(c1)CCN2C(=O)c1ccc(F)cc1)c1ccco1 | 115% |
| CCOC(=O)c1c(-c2ccccc2)oc2cc(Br)c(OCC(N)=O)cc12 | 79% |
| O=C(Nc1ccccc1Cl)c1sc2cccc(Cl)c2c1Cl | 63% |
